AC50 data for 76 compounds are collected here from article PMC6792352, “Limited Chemical Structural Diversity Found to Modulate Thyroid Hormone Receptor in the Tox21 Chemical Library” (Environmental Health Perspectives, 2019).

In the assay the test system is thyroid hormone receptor (endogenous TRα and TRβ). Details: species or system GH3-TRE-Luc (rat pituitary); GH3-TRE-Luc luciferase reporter, antagonist mode against 1 nM T3, loss of signal, qHTS.
[1] abbreviates: read-out: Average AC50 (uM) GH3-TRE-Antag, antagonist mode, 1 nM T3, no GH3 cytotoxicity hit, Average AC50 (uM) GH3-TRE-Antag, 24 h.
Setting [2] is: read-out: Average AC50 (uM) GH3-TRE-Antag, antagonist mode, 1 nM T3, no GH3 cytotoxicity hit.

Counter-ions that a name gives are not always drawn. Like-named read-outs stand apart in the source and are kept apart here.

As to `CCCCCCCCn1cc[n+](C)c1` [1-Methyl-3-octylimidazolium chloride], the AC50 (commonly the concentration at which the activity in the assay is half-maximal) under setting [1] turned out to be 28.9 µM. In the case of `CCCCCCn1cc[n+](C)c1` [1-Hexyl-3-methylimidazolium tetrafluoroborate], the AC50 under setting [1] amounted to 56.1 µM. Regarding `Nc1c2c(nc3ccccc13)CCCC2` [Tacrine], the AC50 under setting [1] was found to be 41.7 µM.

For `CCCCCCn1cc[n+](C)c1` [1-Hexyl-3-methylimidazolium chloride], the AC50 under setting [1] came to 65.3 µM.

Consider `CCCCCC[n+]1ccccc1` [1-Hexylpyridinium bromide], for which the AC50 under setting [1] is 62.1 µM. Turning to `CCCN(CC)CC1COC2(CCC(C(C)(C)C)CC2)O1` (stereo not shown) [Spiroxamine], under setting [2], the AC50 was found to be 66.6 µM. Consider `CC(C)CCOC(=O)/C=C/c1ccccc1` [3-Methylbutyl cinnamate], for which, under setting [2], the AC50 came out at 81.8 µM. Consider `CCCCCCCCCCCCCC(=O)O` [Tetradecanoic acid], for which, under setting [2], the AC50 came to 52.3 µM. Turning to `CN(C)CCN1C(=O)c2ccccc2N(C)c2ccccc21` [Dibenzepin hydrochloride], under setting [2], the AC50 was found to be 36.6 µM. For the compound `C(CCOCC1CO1)COCC1CO1` (stereo not shown) [1,4-Butanediol diglycidyl ether], the AC50 under setting [2] turned out to be 37.9 µM. Consider `CC(=O)[C@H]1[C@H](C#N)C[C@H]2[C@@H]3CC=C4C[C@@H](O)CC[C@]4(C)[C@H]3CC[C@@]21C` [Pregnenolone carbonitrile], for which the AC50 under setting [2] turned out to be 13.1 µM.

With `CCc1c2c(nc3ccc(OC(=O)N4CCC(N5CCCCC5)CC4)cc13)-c1cc3c(c(=O)n1C2)COC(=O)[C@]3(O)CC` [Irinotecan hydrochloride], the AC50 under setting [2] came to 19.1 µM. Take `CCOC(CN1CCN(CC(C)C(=O)c2ccccc2)CC1)c1ccccc1` (stereo not shown) [Eprazinone dihydrochloride]: under setting [2], the AC50 was found to be 32.1 µM. In the case of `O=C(O)c1cc(I)cc(I)c1I` [2,3,5-Triiodobenzoic acid], the AC50 under setting [2] is more than 100 µM. As to `COc1cccc(C(=O)NN(C(=O)c2cc(C)cc(C)c2)C(C)(C)C)c1C` [Methoxyfenozide], the AC50 under setting [2] is 55.4 µM. For the compound `OCc1c2ccccc2cc2ccccc12` [9-Anthracenemethanol], the AC50 under setting [2] worked out at 64.3 µM. For `CC(C)(C)NCC(O)COc1ccc(NC(=O)NC2CCCCC2)cc1` (stereo not shown) [Talinolol], the AC50 under setting [2] worked out at 26.4 µM. Turning to `Cc1cc(OI)c(C(C)C)cc1-c1cc(C(C)C)c(OI)cc1C` [Thymol iodide], the AC50 under setting [2] came to 37.3 µM.

Turning to `Oc1c(Cl)ccc(Cl)c1Cl` [2,3,6-Trichlorophenol], the AC50 under setting [2] is more than 90 µM. Regarding `COc1ccc(O)cc1` [4-Methoxyphenol], the AC50 under setting [2] was more than 50 µM. For `COc1cccc(N)c1` [3-Methoxyaniline], the concentration at half-maximal activity (AC50) under setting [2] came to 80.8 µM. In the case of `O=Cc1ccc(Cl)c([N+](=O)[O-])c1` [4-Chloro-3-nitrobenzaldehyde], the AC50 under setting [2] amounted to 68.3 µM.

Consider `CCN(C(=O)c1cc(C)cc(OC[C@H](C)Nc2ccncc2)c1)C(C)C` [GW473178E methyl benzene sulphonic acid], for which the AC50 under setting [2] stood at 51.7 µM.

Regarding `C/C=C(C)/C=C/C=C(C)C` [2,6-Dimethyl-2,4,6-octatriene], the AC50 under setting [2] is more than 90 µM. In the case of `O=S(=O)(O)c1ccccc1/C=C/c1ccc(-c2ccc(/C=C/c3ccccc3S(=O)(=O)O)cc2)cc1` [Disodium 4,4'-bis(2-sulfostyryl)biphenyl], the AC50 under setting [2] is 26.4 µM. In the case of `CC1(C)[C@H](C(=O)O[C@H](C#N)c2cccc(Oc3ccccc3)c2)[C@@H]1C=C(Br)Br` [Deltamethrin], the AC50 under setting [2] turned out to be 76.3 µM. Take `O=C(CCCN1CCC(C(=O)c2ccc(F)cc2)CC1)c1ccc(F)cc1` [Lenperone]: under setting [2], the AC50 was 44.5 µM.

As to `CCN(C(=O)N(CC)c1ccccc1)c1ccccc1` [N,N'-Diethylcarbanilide], under setting [2], the AC50 amounted to 45.9 µM. Take `c1ccc(C2(c3ccccc3)CC2C2=NCCN2)cc1` (stereo not shown) [Cifenline succinate]: the AC50 under setting [2] turned out to be 35.8 µM. Consider `CCC(C)(C)C(=O)OC1=C(c2ccc(Cl)cc2Cl)C(=O)OC12CCCCC2` [Spirodiclofen], for which the AC50 under setting [2] was determined as 51.5 µM. The same measure, in the same setting: in the case of `CC[C@H](C)[C@@H](C(=O)O)n1sc2ccccc2c1=O` [(2S,3S)-3-Methyl-2-(3-oxo-1,2-benzothiazol-2(3H)-yl)pentanoic acid] it was more than 90 µM; in that of `Cc1ccc(Nc2nccc(N(C)c3ccc4c(C)n(C)nc4c3)n2)cc1S(N)(=O)=O` [Pazopanib], 14 µM; in that of `O=S1(=O)c2cccc3cccc(c23)N1CCCN1CCN(c2ccc(F)cc2)CC1` [Fananserin], more than 50 µM. On the same count and under the same terms, under `CCCCCCCCCCCC(=O)O` [Dodecanoic acid] stands 68.4 µM; under `c1ccc(CN(Cc2ccccc2)Cc2ccccc2)cc1` [Tribenzylamine], 90.8 µM.

As to `CCCCN(CCCC)CCC(O)c1cc2c(Cl)cc(Cl)cc2c2cc(C(F)(F)F)ccc12` (stereo not shown) [Halofantrine hydrochloride], under setting [2], the AC50 was found to be 15.6 µM. `O=C(O)c1nn(Cc2ccc(Cl)cc2Cl)c2ccccc12` [Lonidamine]: the AC50 under setting [2] is more than 50 µM. For `CCCOc1ccc(C(=O)OCCN(CC)CC)cc1N` [Proparacaine hydrochloride], the AC50 under setting [2] is more than 50 µM. Regarding `Cn1c(CCCC(=O)O)nc2cc(N(CCCl)CCCl)ccc21` [Bendamustine], the AC50 under setting [2] was determined as 28 µM. Regarding `CC(=O)O[C@]1(C(C)=O)CC[C@H]2[C@@H]3C=C(C)C4=CC(=O)CC[C@]4(C)[C@H]3CC[C@@]21C` [Megestrol acetate], the half-maximal activity concentration (AC50) under setting [2] was more than 20 µM. Regarding `Cc1ccccc1C(=O)Nc1ccc(C(=O)N2CCCC(O)c3cc(Cl)ccc32)c(C)c1` (stereo not shown) [Tolvaptan], the AC50 under setting [2] was determined as 21.9 µM.

For `O=[N+]([O-])c1cc[n+]([O-])cc1` [4-Nitropyridine-1-oxide], the AC50 under setting [2] was 80.5 µM. In the case of `CCCOc1ccc(S(=O)(=O)N2CCN(CC)CC2)cc1-c1nc2c(CC)n(Cc3ccccn3)nc2c(=O)[nH]1` [UK-343664], under setting [2], the AC50 came to 76.4 µM. In the case of `CS(=O)(=O)Nc1ccc([N+](=O)[O-])cc1Oc1ccccc1` [Nimesulide], the AC50 under setting [2] is more than 20 µM. With `Cc1ccc(C(C)c2ccc(C)c(C)c2)cc1C` [1,1-Bis(3,4-dimethylphenyl)ethane], the AC50 under setting [2] is 70.8 µM. As to `CC(C)n1c(/C=C/[C@H](O)C[C@H](O)CC(=O)O)c(-c2ccc(F)cc2)c2ccccc21` (racemic) [Fluvastatin], the AC50 under setting [1] turned out to be 45.3 µM. For the compound `CCCCCC[n+]1ccccc1` [1-Hexylpyridinium trifluoromethanesulfonate], the AC50 under setting [1] was determined as 45.4 µM. In the case of `CCCCCCCCn1cc[n+](C)c1` [1-Methyl-3-octylimidazolium hexafluorophosphate], the AC50 under setting [1] was 33 µM. As to `N=C(N)NC(=O)c1nc(Cl)c(N)nc1N` [Amiloride], under setting [1], the AC50 stood at 16.4 µM. In the case of `CCCCCC[n+]1ccccc1` [1-Hexylpyridinium chloride], the AC50 under setting [1] amounted to 71.1 µM. Turning to `CC(C)NC(=O)N1CC(=O)N(c2cc(Cl)cc(Cl)c2)C1=O` [Iprodione], the AC50 under setting [2] was 59.3 µM.

Regarding `NC(=O)N(O)[C@@H]1C=C[C@H](Oc2cccc(Oc3ccc(F)cc3)c2)C1` [CJ-013790], the AC50 under setting [2] was found to be 81.3 µM.

For `COC(=O)NC(=S)Nc1ccccc1NC(=S)NC(=O)OC` [Thiophanate-methyl], the AC50 under setting [2] is 78.1 µM. As to `CC(=O)Nc1ccn(C2COC(COC(=O)c3ccccc3)O2)c(=O)n1` (stereo not shown) [{4-[4-(Acetylamino)-2-oxopyrimidin-1(2H)-yl]-1,3-dioxolan-2-yl}methyl benzoate], the AC50 under setting [2] stood at 11.4 µM. Same read-out and setting: under `C[C@H]1O[C@@H](O[C@H]2[C@@H](O)C[C@H](O[C@H]3[C@@H](O)C[C@H](O[C@H]4CC[C@@]5(C)[C@H](CC[C@@H]6[C@@H]5CC[C@]5(C)[C@@H](C7=CC(=O)OC7)CC[C@]65O)C4)O[C@@H]3C)O[C@@H]2C)C[C@H](O)[C@@H]1O` [Digitoxin] stands 40 µM; under `CCOCN(C(=O)CCl)c1c(C)cccc1CC` [Acetochlor], 75.3 µM.

For the compound `CCCN(CCC)S(=O)(=O)c1ccc(C(=O)O)cc1` [Probenecid], the AC50 under setting [2] came to 4.15 µM. As for `C[C@]12CC[C@H]3[C@@H](CC[C@@]45O[C@@H]4C(O)=C(C#N)C[C@]35C)[C@@H]1CC[C@@H]2O` [Trilostane], under setting [2], the AC50 was more than 50 µM. With `[O-][N+](=Nc1ccccc1)c1ccccc1` [Azoxybenzene], the AC50 under setting [2] is more than 50 µM.

As to `O=C(c1ccccc1)c1cc(Cl)ccc1O` [(5-Chloro-2-hydroxyphenyl)phenylmethanone], under setting [2], the AC50 was determined as 84.3 µM. For the compound `CCC(=O)OCC(=O)[C@@]1(OC(=O)CC)[C@@H](C)C[C@H]2[C@@H]3CCC4=CC(=O)C=C[C@]4(C)[C@@]3(F)[C@@H](O)C[C@@]21C` [Betamethasone dipropionate], the concentration at half-maximal activity (AC50) under setting [2] was found to be 27.9 µM.

As to `O=C(Nc1ccc(Cl)c(Cl)c1)C1CC1` [Cypromid], the AC50 under setting [2] came to 45.8 µM.

Regarding `CC[C@H](NC(=O)c1cc(F)ccc1NS(=O)(=O)c1cccc2cccnc12)c1ccccc1` [AVE3295], under setting [2], the AC50 worked out at 56.9 µM.

Turning to `CCN(Cc1c(F)cccc1Cl)c1c([N+](=O)[O-])cc(C(F)(F)F)cc1[N+](=O)[O-]` [Flumetralin], under setting [2], the AC50 was 39.8 µM. For `CON(C)C(=O)Nc1ccc(Cl)c(Cl)c1` [Linuron], under setting [2], the AC50 turned out to be 61.4 µM. Take `C#C[C@]1(O)CC[C@H]2[C@@H]3CCC4=C(CCC(=O)C4)[C@H]3CC[C@@]21C` [Norethynodrel]: the AC50 under setting [2] is 16.4 µM. The same measure, in the same setting: under `Cc1nc(-c2ccc(OCC(C)C)c(C#N)c2)sc1C(=O)O` [Febuxostat] stands 17.9 µM. Same read-out and setting: in the case of `O=C(/C=C/c1ccc([N+](=O)[O-])cc1)c1ccccc1` [4-Nitrochalcone] it was 49.3 µM; in that of `CC[C@H](C)C(=O)O[C@H]1C[C@H](O)C=C2C=C[C@H](C)[C@H](CC[C@@H](O)C[C@@H](O)CC(=O)O)[C@H]21` [Pravastatin sodium], 18.4 µM; in that of `CCn1c2ccccc2c2cc(N)ccc21` [3-Amino-9-ethylcarbazole hydrochloride], 46.6 µM.

`O=C(O)c1cccc(C[C@@H]2COc3ccc(OCc4nc5cc(F)ccc5s4)cc3[C@@H]2O)c1` [CP-085958]: the AC50 under setting [2] came out at 53.1 µM. Same read-out and setting: in the case of `O=c1oc2ccccc2c(O)c1Cc1c(O)c2ccccc2oc1=O` [Dicumarol] it was 12.7 µM. On the same count and under the same terms, in the case of `CC1(C)C2=CCCC(C)(C)[C@]23CC[C@H]1C3` [(-)-Isolongifolene] it was 54.9 µM.

As for `Cl[C@H]1[C@H](Cl)[C@@H](Cl)[C@@H](Cl)[C@H](Cl)[C@H]1Cl` [Lindane], the AC50 under setting [2] turned out to be 81.2 µM. Same read-out and setting: under `O=c1c(-c2ccc(O)cc2)coc2cc(O)ccc12` [Daidzein] stands 87.6 µM. With `Cl/C=C\C[N+]12CN3CN(CN(C3)C1)C2` [Chloroallyl methenamine chloride], under setting [2], the AC50 is 89.1 µM.
